Test results taken from paper PMC5540273 (PLoS ONE, 2017).

Legend:
Conditions in all cases: concentration: 1 μM, replicates: in singlicate; n = 1
AURKC = tested on: AURKC
AXL = tested on: AXL
BIKE = tested on: T1, BIKE
T1 construct: gene BMP2K

BLK = tested on: BLK
BMPR1A = tested on: BMPR1A
BMPR1B = tested on: BMPR1B
BMPR2 = tested on: BMPR2
BMX = tested on: BMX
BRAF = tested on: BRAF
BRK = tested on: T2, BRK
T2 construct: gene PTK6

BRSK1 = tested on: BRSK1
BRSK2 = tested on: BRSK2
BTK = tested on: BTK
BUB1 = tested on: BUB1
CAMK1B = tested on: CAMK1B
CAMK1D = tested on: CAMK1D
CAMK1G = tested on: CAMK1G
CAMK1 = tested on: CAMK1
CAMK2A = tested on: CAMK2A
CAMK2B = tested on: CAMK2B
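Also: KINOMEscan kinase panel screen.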

Compound | %Inh (AURKC) [%] | %Inh (AXL) [%] | %Inh (BIKE) [%] | %Inh (BLK) [%] | %Inh (BMPR1A) [%] | %Inh (BMPR1B) [%] | %Inh (BMPR2) [%] | %Inh (BMX) [%] | %Inh (BRAF) [%] | %Inh (BRK) [%] | %Inh (BRSK1) [%] | %Inh (BRSK2) [%] | %Inh (BTK) [%] | %Inh (BUB1) [%] | %Inh (CAMK1B) [%] | %Inh (CAMK1D) [%] | %Inh (CAMK1G) [%] | %Inh (CAMK1) [%] | %Inh (CAMK2A) [%] | %Inh (CAMK2B) [%]
N#Cc1ccc(Oc2ccc(Nc3ncnc4cc[nH]c34)cc2Cl)cc1 | 11 | 22 | 1 | 28 | 18 | 8 | 25 | 13 | 0 | 11 | 3 | 0 | 0 | 12 | 0 | 33 | 17 | 24 | 21 | 22
O=c1cc(N2CCOCC2)nc2n(Cc3cccc(Cl)c3)ccn12 [GSK2296823] | 1 | 0 | 20 | 9 | 0 | 0 | 0 | 20 | 10 | 7 | 25 | 0 | 0 | 18 | 22 | 22 | 0 | 0 | 0 | 0
COc1ccc(NC(=O)c2ccc(-c3cc(-c4nnc(C)o4)ccc3C)cc2)cc1 [GW595885] | 5 | 0 | 14 | 34 | 0 | 0 | 0 | 10 | 1 | 11 | 0 | 0 | 0 | 40 | 4 | 8 | 0 | 4 | 0 | 0
CC(C)(C)c1ccc(-n2cnc3c(N)ncnc32)cc1 [SKF-97263] | 16 | 15 | 19 | 6 | 0 | 5 | 6 | 16 | 0 | 6 | 18 | 0 | 0 | 18 | 12 | 9 | 0 | 10 | 0 | 0
O=C(Nc1n[nH]c2nc(-c3ccco3)c(Br)cc12)c1ccc(CN2CCCC2)cc1.O=C(O)[C@H](O)[C@@H](O)C(=O)O [SB-742352] | 0 | 51 | 0 | 0 | 0 | 0 | 0 | 8 | 0 | 0 | 51 | 24 | 0 | 0 | 0 | 8 | 0 | 0 | 2 | 0
Clc1cc(Nc2ncnc3cc[nH]c23)ccc1OCc1ccccn1 | 0 | 19 | 0 | 0 | 25 | 8 | 17 | 20 | 0 | 4 | 0 | 1 | 0 | 0 | 4 | 33 | 27 | 35 | 0 | 0
CCn1c(-c2ccncc2)nc2cnccc21 [SB-735216] | 0 | 24 | 8 | 0 | 4 | 0 | 24 | 17 | 19 | 3 | 0 | 0 | 28 | 15 | 45 | 6 | 0 | 0 | 0 | 0
O=C(NCCCN1CCCC1=O)c1cnc(NCc2cc(Cl)ccc2Cl)nc1NC1CCNCC1 | 0 | 41 | 4 | 0 | 6 | 0 | 0 | 0 | 39 | 0 | 6 | 0 | 0 | 0 | 21 | 6 | 0 | 0 | 0 | 0
Cl.Cn1ccc(-c2cccc(Nc3ccnc4cc(-c5nccs5)ccc34)c2)n1 [GW525701] | 0 | 0 | 0 | 15 | 0 | 0 | 16 | 0 | 0 | 5 | 0 | 38 | 0 | 62 | 3 | 3 | 38 | 0 | 0 | 0
Cc1ccc(O)cc1Nc1cc(C(F)(F)F)nc2ccc(-c3ccncc3)cc12 [GW630823] | 5 | 0 | 7 | 12 | 0 | 0 | 0 | 17 | 0 | 11 | 3 | 0 | 0 | 0 | 0 | 14 | 1 | 8 | 20 | 2
Fc1cccc(COc2ccc(Nc3ncnc4nn5ccccc5c34)cc2Cl)c1 [GW689066] | 6 | 0 | 15 | 57 | 0 | 0 | 4 | 5 | 0 | 0 | 0 | 0 | 15 | 49 | 15 | 21 | 0 | 19 | 0 | 0
O=C(Nc1ccccc1F)NC1CCN(c2ccnc(Nc3ccc(F)cc3)n2)C1 (stereo not drawn) [GSK1379722] | 30 | 0 | 8 | 16 | 0 | 0 | 13 | 7 | 7 | 5 | 17 | 0 | 12 | 44 | 0 | 0 | 0 | 0 | 0 | 0
CC(C)N1CCC(n2cnc(-c3ccc(F)cc3)c2-c2ccnc(N)n2)CC1 [SB-223132] | 51 | 5 | 32 | 2 | 10 | 0 | 0 | 9 | 0 | 5 | 0 | 0 | 13 | 15 | 0 | 0 | 0 | 0 | 4 | 0
Cc1ccc(C)c(NC(=O)NCCNc2ccnc(Nc3ccc(F)cc3)n2)c1 [GSK1379878] | 15 | 0 | 20 | 33 | 0 | 0 | 0 | 0 | 0 | 1 | 0 | 0 | 0 | 14 | 28 | 2 | 62 | 5 | 0 | 0
Cc1ccc(NC(=O)c2cccc(C#N)c2)cc1-c1ccc(C(=O)Nc2ccncc2)cc1 [GSK1398463] | 6 | 11 | 24 | 31 | 0 | 0 | 0 | 26 | 29 | 14 | 15 | 0 | 0 | 27 | 0 | 42 | 67 | 49 | 7 | 6
CSc1ccc(NC2=C(c3ccccc3Cl)C(=O)NC2=O)cc1 [SB-342411] | 13 | 3 | 19 | 0 | 0 | 0 | 5 | 34 | 21 | 14 | 0 | 12 | 0 | 0 | 0 | 22 | 19 | 3 | 18 | 13
CCc1nc(-c2cccc(C)c2)c(-c2ccnc(NC(=O)c3ccccc3)c2)s1 | 0 | 0 | 0 | 16 | 0 | 9 | 8 | 0 | 17 | 0 | 0 | 17 | 42 | 17 | 0 | 7 | 0 | 13 | 4 | 0
Cn1cc(-c2ccc3c(c2)CCN3C(=O)Cc2cccc(C(F)(F)F)c2)c2c(N)ncnc21 [GSK2606414] | 29 | 41 | 26 | 36 | 0 | 0 | 0 | 2 | 12 | 3 | 12 | 0 | 0 | 6 | 11 | 10 | 0 | 4 | 0 | 0
COc1ccc(Nc2nccc(N3CCC(NC(=O)Nc4ccc5c(c4)OCO5)C3)n2)cc1 (stereo not drawn) [GSK1379745] | 43 | 22 | 33 | 25 | 13 | 0 | 23 | 13 | 2 | 10 | 0 | 2 | 32 | 33 | 0 | 8 | 4 | 8 | 0 | 1
c1ccc(-c2ccc3c(-c4ccnc(Nc5ccc6c(c5)OCCO6)n4)cnn3n2)cc1 [GW818941] | 26 | 11 | 27 | 12 | 0 | 0 | 12 | 8 | 0 | 9 | 0 | 0 | 14 | 28 | 12 | 8 | 0 | 29 | 0 | 5
Fc1cccc(COc2ccc(Nc3ncnc4sc(-c5ccc[nH]5)cc34)cc2Cl)c1 [GW707818] | 9 | 0 | 24 | 0 | 25 | 0 | 1 | 6 | 0 | 0 | 1 | 16 | 5 | 25 | 9 | 22 | 0 | 25 | 0 | 0
